Assay results from PubChem BioAssay AID1578 (Sanford-Burnham Center for Chemical Genomics, 2009).
The campaign covered roughly 290,000 compounds. About 3,000 (1%) were called active. The sample holds actives, similar compounds and a random draw of the others, so the mix is not that of the screen. Unmarked numbers belong to inactive results. Cut-off read from the data, not from the text of the source: active = inhibition mostly above about 36% (no sharp cut-off); inactive = mostly below about 34%.

Test: NOD1 signaling inhibitors, primary screen, cell-based, luminescence, uHTS (AID 1578);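 note: HEK-293T reporter cells stimulated with the NOD1 agonist gamma-tri-DAP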
Settings: NOD1-driven NF-kB luciferase reporter cells, at 4 µM, hits give high values

SMILES	inhibition
c1ccc(-c2noc(-c3ccc4c(c3)OCO4)n2)nc1	64.7% (active)
Nc1c(-c2ccccc2)c(CSc2nc3ccccc3[nH]2)nn1-c1cccc(C(=O)O)c1	-21.3%
O=C(Cn1ncc(Cl)c(Cl)c1=O)N1CCOCC1	6.8%
COc1ccc2sc3ccccc3c(=O)c2c1OC	97.4% (active)
CC(NC(=O)Cn1nc(C(=O)O)c2ccccc2c1=O)C12CC3CC(CC(C3)C1)C2 (centres undefined)	-19.8%
Cc1ccc(Nc2nc(N)nc(CSC(=S)N3CCOCC3)n2)c(C)c1	-10%
CC(CN1CCOCC1)OC(=O)c1ccccc1 (centres undefined)	-4.8%
CC(=O)Nc1nc(C)c(-c2csc(Nc3cccc(C(C)=O)c3)n2)s1	3.5%
O=C(O)/C=C/C(=O)Nc1ccc(S(=O)(=O)Nc2nccs2)cc1	-6.1%
CCC/C(O)=C1\C(=O)CCCC1=NCCc1c(C)[nH]c2ccc(C)cc12	-7.7%
CN(C)C(=O)CN1CCN(c2nc3nonc3nc2N2CCCCC2)CC1	-28.9%
N#Cc1cc([N+](=O)[O-])ccc1NCC1CCCO1 (centres undefined)	-26.2%
CN1/C(=C/C(=O)CSc2ccccc2C(=O)O)C(C)(C)c2ccccc21	10.5%
COc1ccc(-c2cn(-c3ccc(Br)cc3)c3[n+]2CCS3)cc1	-4.3%
Clc1nccnc1-c1ccccc1	-25.1%
CCOc1ccc(S(=O)(=O)Nc2cc(C)ccn2)c2ccccc12	5.2%
Cc1oncc1C(=O)N1CCCC(CO)(Cc2ccc(F)cc2F)C1 (centres undefined)	-6.9%
Cc1ccccc1Oc1nc2ccccn2c(=O)c1/C=C(\C#N)C(=O)Nc1c(C)n(C)n(-c2ccccc2)c1=O	-32.9%
COc1ccc(CCNC(=O)Cn2c(=O)n(-c3cc(F)ccc3F)c(=O)c3sccc32)cc1OC	-47.6%
Cc1cc(C)nc(NC(=O)/C=C/c2ccc(Cl)cc2Cl)c1	-58%
COc1ccc(O)c(CN2CCC(n3nccc3NC(=O)CCOc3ccccc3)CC2)c1	-1.2%
COc1cccc(-n2c([S-])c(C(=O)Nc3ccc(C(F)(F)F)cc3)[n+]3ccccc23)c1	-8.9%
COC(=O)C1CCN(Cc2cn(-c3ccccc3)nc2-c2ccc3c(c2)OCO3)CC1	-55.9%
Cc1cc(S(=O)(=O)Nc2ccc(C(=O)NCC(C)(C)N3CCOCC3)cc2)ccc1F	-4.6%
